The record followed here is PubChem BioAssay (NCATS).

Inconclusive results are not listed. Calls of active or inactive are those of the source. Calls come from the whole dose curve; as a rule, active = well fitted inhibition curve with a large enough effect; inconclusive = small, poorly fitted or top-dose-only effect; inactive = flat fitted curve, though single readings scatter.

For the experiment, the target named is Aldehyde dehydrogenase, mitochondrial (Homo sapiens) (UniProt P05091). As to the kind of experiment: qHTS for Inhibitors of the Aldehyde Dehydrogenase Family (ALDH2) Primary screen (AID 2061308).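 Note: plate controls were vehicle for no effect and reference inhibitor for full effect; nearly all actives have a fitted effect of over 55% in size.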 The conditions noted are these: ALDH2 enzyme inhibition qHTS, 1536-well; series mostly up to 56 µM; activity change, negative = inhibition: at the top concentration.
In the case of `CN(C)c1ccc(-c2nc3ccccc3s2)cc1`, the “activity change, negative = inhibition” value was 5.91% (inactive).

For `COc1ccc(C[C@H](C)NC[C@@H](O)c2ccc(O)c(NC=O)c2)cc1`, the “activity change, negative = inhibition” value is 20.6% (inactive).

With `Fc1ccccc1-c1nc(-c2cccc(-c3nn[nH]n3)c2)no1`, the “activity change, negative = inhibition” value is 4.04% (inactive).

For `CN(C)c1cnc2c(O)ccc([S+](=O)([O-])Nc3ccccc3F)c2c1`, the “activity change, negative = inhibition” value is 0.666% (inactive).

Consider `FC(F)(F)c1ccc(N2CCN(C(=S)Nc3ccccn3)CC2)cc1`, for which the “activity change, negative = inhibition” value is -4.27% (inactive).

For `O=C(NC(c1ccco1)c1cc(Cl)c2cccnc2c1O)c1cccs1` (stereo not drawn), the “activity change, negative = inhibition” value was -27.5% (inactive).

Turning to `CC(=O)c1ccc(N2CCN(C(=O)c3ccc4c(c3)CCC(=O)N4)CC2)cc1`, the “activity change, negative = inhibition” value was 51.2% (inactive).

For `CN(C)CCN(Cc1ccc(-c2ccc(CNCCc3ccccc3)cc2)cc1)C(=O)CCC1CCCC1`, the “activity change, negative = inhibition” value was 27.5% (inactive).

Regarding `O=C1c2ccccc2C(=O)N1c1cccc2cccnc12`, the “activity change, negative = inhibition” value was -13.6% (inactive).

Take `O=C(O)c1ccc(-c2noc(-c3ccc(C(F)(F)F)cc3)n2)cc1`: the “activity change, negative = inhibition” value is -10.5% (inactive).

Turning to `Oc1c(CNc2ccccc2)cc(COCc2ccccc2)c2cccnc12`, the “activity change, negative = inhibition” value is -28.2% (inactive).

`Cc1ccnc(NC(=S)N2CCN(c3ccc(C#N)cc3)CC2)c1`: the “activity change, negative = inhibition” value is -11.4% (inactive).

As to `Cc1ccc(-c2ccc(=O)n(CC(=O)NCCCc3ccco3)n2)cc1`, the “activity change, negative = inhibition” value was 3.56% (inactive).

As to `COc1cccc(Cn2ncc3c4sc(B(O)O)cc4n(C)c3c2=O)c1`, the “activity change, negative = inhibition” value was 3.77% (inactive).

Consider `CC1(C)OB(c2ccc(O)c3ncc(N4CCNCC4)cc23)OC1(C)C`, for which the “activity change, negative = inhibition” value was -6.23% (inactive).

As for `COc1ccc(-c2ccc3c(N4CCOCC4)nc(N4CC(C)OC(C)C4)nc3n2)cc1CO` (stereo not drawn), the “activity change, negative = inhibition” value was 1.87% (inactive).

As to `Cc1ccnc(NC(=S)N2CCc3cccc(C(F)(F)F)c3C2)c1`, the “activity change, negative = inhibition” value was -16% (inactive).

As for `CN1CCN(c2ccc(-c3cc(O)c4ncccc4c3)cc2)CC1`, the “activity change, negative = inhibition” value was -0.93% (inactive).
